# Test results reported in publication PMC7862700, “An all-to-all approach to the identification of sequence-specific readers for epigenetic DNA modifications on cytosine”.
# Legend:
# Assay in all cases: DAPPL (digital affinity profiling via proximity ligation, sequencing); 10 mM Tris-HCl pH 7.5, 50 mM NaCl, 1 mM DTT, 4% glycerol, room temperature, 30 min; GST-TFs on glutathione beads, 16-mer random dsDNA library, 0.1% formaldehyde crosslink after washing; high values mean tight binding
# FLI1 = target: T1, FLI1 (Homo sapiens, UniProt Q01543 1-452); conditions: protein: recombinant; tags: N-terminal GST; dsDNA, one strand shown
# T1 sequence: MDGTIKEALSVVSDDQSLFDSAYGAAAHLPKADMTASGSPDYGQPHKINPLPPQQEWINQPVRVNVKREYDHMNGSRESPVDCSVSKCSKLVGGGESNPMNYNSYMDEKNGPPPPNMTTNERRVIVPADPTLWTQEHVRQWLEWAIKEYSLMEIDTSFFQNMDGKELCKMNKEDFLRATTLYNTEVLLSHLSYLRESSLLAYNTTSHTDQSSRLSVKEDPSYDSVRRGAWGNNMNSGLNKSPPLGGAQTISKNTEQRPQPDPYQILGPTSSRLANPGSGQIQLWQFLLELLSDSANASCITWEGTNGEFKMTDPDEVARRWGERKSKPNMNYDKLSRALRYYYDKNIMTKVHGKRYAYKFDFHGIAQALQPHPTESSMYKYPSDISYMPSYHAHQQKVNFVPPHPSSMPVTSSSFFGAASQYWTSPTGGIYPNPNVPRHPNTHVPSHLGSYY
# How it was run: (§1)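 A tag-only sample was pooled with DNA-barcoded human transcription factors that had been expressed in yeast as GST fusions and captured on glutathione beads. The pools were incubated for 30 min at room temperature with 200 nmole of a random double-stranded 16-mer DNA library in Tris/NaCl/DTT/glycerol buffer, then washed, crosslinked with 0.1% formaldehyde, proximity-ligated (BsaI/T4 ligase, 1 h, 37 °C), PCR-amplified and sequenced on an Illumina NextSeq500. Binding signal is each hexamer's read frequency for a factor divided by its frequency for the tag-only sample.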
# ELK1 = target: T2, ELK1 (Homo sapiens, UniProt P19419 1-428); conditions: protein: recombinant; tags: N-terminal GST; dsDNA, one strand shown
# T2 sequence: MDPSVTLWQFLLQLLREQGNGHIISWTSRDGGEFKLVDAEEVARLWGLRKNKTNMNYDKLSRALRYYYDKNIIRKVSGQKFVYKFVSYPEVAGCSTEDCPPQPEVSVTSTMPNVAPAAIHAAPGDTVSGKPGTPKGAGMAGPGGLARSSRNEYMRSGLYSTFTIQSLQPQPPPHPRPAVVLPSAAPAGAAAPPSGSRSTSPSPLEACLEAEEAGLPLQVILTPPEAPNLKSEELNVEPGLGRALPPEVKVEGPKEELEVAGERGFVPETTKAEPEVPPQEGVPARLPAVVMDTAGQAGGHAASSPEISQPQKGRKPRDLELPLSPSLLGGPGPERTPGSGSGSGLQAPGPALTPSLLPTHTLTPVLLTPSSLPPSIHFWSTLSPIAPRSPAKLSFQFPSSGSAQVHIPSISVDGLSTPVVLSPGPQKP
# How it was run: as §1
# GABPA = target: T3, GABPA (Homo sapiens, UniProt Q06546 1-454); conditions: protein: recombinant; tags: N-terminal GST; dsDNA, one strand shown
# T3 sequence: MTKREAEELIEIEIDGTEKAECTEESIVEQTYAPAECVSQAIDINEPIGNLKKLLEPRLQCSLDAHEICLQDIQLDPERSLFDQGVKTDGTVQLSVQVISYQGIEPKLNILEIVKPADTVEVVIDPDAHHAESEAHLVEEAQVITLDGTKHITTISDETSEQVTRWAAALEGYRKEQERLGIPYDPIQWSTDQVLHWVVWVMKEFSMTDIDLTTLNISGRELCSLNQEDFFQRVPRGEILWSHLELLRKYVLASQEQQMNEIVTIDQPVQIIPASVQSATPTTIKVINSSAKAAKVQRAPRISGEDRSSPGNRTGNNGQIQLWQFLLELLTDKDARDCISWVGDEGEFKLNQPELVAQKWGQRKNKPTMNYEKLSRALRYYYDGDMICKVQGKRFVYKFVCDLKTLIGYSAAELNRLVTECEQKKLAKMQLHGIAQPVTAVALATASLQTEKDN
# How it was run: as §1
# ERG = target: T4, ERG (Homo sapiens, UniProt P11308 1-479); conditions: protein: recombinant; tags: N-terminal GST; dsDNA, one strand shown
# T4 sequence: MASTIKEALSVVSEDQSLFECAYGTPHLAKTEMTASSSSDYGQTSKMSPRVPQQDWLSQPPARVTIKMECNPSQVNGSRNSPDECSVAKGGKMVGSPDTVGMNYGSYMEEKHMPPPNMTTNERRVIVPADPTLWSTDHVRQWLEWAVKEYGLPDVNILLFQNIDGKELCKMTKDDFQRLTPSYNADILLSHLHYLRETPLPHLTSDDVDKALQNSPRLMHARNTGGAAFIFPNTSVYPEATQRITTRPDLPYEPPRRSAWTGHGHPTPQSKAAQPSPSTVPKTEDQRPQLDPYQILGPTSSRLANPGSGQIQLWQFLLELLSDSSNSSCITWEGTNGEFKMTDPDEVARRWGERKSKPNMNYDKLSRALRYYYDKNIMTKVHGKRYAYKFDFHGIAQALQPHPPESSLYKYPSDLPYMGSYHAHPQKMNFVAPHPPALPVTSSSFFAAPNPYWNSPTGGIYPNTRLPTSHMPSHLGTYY
# How it was run: as §1
# ELF1 = ELF1 (Homo sapiens, UniProt P32519 1-619); conditions: protein: recombinant; tags: N-terminal GST; dsDNA, one strand shown
# Chain of ELF1 (P32519 whole entry): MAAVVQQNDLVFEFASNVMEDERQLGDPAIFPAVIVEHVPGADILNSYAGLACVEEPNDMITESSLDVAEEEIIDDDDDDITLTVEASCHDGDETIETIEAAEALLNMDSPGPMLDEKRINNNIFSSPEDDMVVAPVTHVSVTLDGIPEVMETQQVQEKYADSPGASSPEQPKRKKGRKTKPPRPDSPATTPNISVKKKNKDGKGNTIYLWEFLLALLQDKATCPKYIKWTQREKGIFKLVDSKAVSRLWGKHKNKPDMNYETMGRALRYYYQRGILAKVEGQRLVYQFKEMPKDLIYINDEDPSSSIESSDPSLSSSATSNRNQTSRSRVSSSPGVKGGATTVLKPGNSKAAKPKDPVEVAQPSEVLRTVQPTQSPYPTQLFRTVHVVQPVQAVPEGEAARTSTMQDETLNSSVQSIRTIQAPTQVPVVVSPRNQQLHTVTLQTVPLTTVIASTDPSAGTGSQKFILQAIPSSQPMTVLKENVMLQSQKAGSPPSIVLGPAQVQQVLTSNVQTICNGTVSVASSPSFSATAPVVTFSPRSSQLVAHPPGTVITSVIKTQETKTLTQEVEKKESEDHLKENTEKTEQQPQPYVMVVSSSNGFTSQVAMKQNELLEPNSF
# How it was run: as §1
# EHF = target: T5, EHF (Homo sapiens, UniProt Q9NZC4 1-300); conditions: protein: recombinant; tags: N-terminal GST; dsDNA, one strand shown
# T5 sequence: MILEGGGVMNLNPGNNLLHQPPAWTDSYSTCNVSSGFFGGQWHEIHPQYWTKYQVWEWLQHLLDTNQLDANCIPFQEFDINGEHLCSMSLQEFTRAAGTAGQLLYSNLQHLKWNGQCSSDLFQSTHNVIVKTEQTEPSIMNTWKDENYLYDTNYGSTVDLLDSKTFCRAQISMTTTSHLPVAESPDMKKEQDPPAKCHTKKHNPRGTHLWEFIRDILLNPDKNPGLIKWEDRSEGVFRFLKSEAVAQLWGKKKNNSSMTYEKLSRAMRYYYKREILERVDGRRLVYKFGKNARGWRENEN
# How it was run: as §1
# SPI1 = SPI1 (Homo sapiens, UniProt P17947 1-270); conditions: protein: recombinant; tags: N-terminal GST; dsDNA, one strand shown
# How it was run: as §1
# SPIB = SPIB (Homo sapiens, UniProt Q01892 1-262); conditions: protein: recombinant; tags: N-terminal GST; dsDNA, one strand shown
# Chain of SPIB (Q01892 whole entry): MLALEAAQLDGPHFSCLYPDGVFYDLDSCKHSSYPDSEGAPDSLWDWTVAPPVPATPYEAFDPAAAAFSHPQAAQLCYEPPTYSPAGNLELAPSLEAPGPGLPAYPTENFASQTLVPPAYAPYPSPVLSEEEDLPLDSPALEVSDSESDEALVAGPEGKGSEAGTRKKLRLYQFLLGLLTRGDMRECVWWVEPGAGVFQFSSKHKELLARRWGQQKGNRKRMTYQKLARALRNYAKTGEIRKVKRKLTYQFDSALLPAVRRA
# How it was run: as §1
# ELK3 = target: T6, ELK3 (Homo sapiens, UniProt P41970 1-407); conditions: protein: recombinant; tags: N-terminal GST; dsDNA, one strand shown
# T6 sequence: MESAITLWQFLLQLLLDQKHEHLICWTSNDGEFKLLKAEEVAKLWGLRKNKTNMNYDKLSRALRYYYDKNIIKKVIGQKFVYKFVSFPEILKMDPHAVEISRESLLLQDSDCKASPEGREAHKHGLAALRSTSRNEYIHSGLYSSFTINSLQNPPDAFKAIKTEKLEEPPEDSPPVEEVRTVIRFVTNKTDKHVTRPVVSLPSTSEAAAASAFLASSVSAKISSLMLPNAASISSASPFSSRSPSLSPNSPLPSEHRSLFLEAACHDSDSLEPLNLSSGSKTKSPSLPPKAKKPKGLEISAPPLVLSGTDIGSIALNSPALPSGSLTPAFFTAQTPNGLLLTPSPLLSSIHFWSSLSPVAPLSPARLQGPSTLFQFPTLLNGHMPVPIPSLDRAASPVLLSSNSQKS
# How it was run: as §1
# FEV = target: T7, FEV (Homo sapiens, UniProt Q99581 1-238); conditions: protein: recombinant; tags: N-terminal GST; dsDNA, one strand shown
# T7 sequence: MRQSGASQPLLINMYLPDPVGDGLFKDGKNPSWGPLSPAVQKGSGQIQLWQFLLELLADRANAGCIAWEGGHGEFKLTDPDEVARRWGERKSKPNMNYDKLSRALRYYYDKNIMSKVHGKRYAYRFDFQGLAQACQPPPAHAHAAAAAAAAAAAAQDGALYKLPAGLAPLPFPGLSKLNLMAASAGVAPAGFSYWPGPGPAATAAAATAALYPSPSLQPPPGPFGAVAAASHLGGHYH
# How it was run: as §1
# ETV5 = ETV5 (Homo sapiens, UniProt P41161 1-510); conditions: protein: recombinant; tags: N-terminal GST; dsDNA, one strand shown
# Chain of ETV5 (P41161 whole entry): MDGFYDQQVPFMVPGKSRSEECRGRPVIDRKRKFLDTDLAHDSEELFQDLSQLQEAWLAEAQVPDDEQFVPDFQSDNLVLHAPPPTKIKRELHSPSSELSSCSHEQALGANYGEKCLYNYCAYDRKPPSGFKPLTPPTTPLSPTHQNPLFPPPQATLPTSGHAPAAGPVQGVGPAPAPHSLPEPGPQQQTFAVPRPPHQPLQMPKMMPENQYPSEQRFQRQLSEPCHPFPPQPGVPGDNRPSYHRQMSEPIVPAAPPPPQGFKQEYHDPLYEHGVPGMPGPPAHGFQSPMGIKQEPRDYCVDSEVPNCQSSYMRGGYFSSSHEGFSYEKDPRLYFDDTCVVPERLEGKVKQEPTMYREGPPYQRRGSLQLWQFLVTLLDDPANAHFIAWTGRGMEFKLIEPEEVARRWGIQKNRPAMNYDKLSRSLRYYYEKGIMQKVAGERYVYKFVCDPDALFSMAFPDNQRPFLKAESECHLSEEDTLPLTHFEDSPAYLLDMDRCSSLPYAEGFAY
# How it was run: as §1
# HSF1 = HSF1 (Homo sapiens, UniProt Q00613 1-529); conditions: protein: recombinant; tags: N-terminal GST; chain copies: 3; dsDNA, one strand shown
# Chain of HSF1 (Q00613 whole entry): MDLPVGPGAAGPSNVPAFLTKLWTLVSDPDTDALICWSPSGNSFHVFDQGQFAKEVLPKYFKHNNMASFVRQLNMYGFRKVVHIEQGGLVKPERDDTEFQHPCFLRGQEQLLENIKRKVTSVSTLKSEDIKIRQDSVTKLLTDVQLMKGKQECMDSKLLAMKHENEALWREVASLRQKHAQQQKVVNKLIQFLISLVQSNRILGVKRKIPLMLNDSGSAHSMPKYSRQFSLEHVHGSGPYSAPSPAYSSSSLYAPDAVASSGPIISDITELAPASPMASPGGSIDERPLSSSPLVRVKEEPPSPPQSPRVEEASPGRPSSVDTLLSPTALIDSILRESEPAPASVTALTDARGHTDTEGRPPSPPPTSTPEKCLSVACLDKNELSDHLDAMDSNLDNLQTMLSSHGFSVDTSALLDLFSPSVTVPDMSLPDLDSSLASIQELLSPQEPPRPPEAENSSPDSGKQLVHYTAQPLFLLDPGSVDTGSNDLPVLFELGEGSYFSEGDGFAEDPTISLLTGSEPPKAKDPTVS
# How it was run: as §1
# SPIC = target: T8, SPIC (Homo sapiens, UniProt Q8N5J4 1-248); conditions: protein: recombinant; tags: N-terminal GST; dsDNA, one strand shown
# T8 sequence: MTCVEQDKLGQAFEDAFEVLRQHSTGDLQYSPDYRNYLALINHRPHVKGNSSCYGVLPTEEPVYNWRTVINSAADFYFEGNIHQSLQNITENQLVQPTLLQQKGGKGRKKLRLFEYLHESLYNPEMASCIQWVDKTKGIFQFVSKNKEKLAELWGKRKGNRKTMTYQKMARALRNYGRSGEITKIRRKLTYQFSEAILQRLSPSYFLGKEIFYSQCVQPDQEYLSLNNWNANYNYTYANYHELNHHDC
# How it was run: as §1
# ELF4 = ELF4 (Homo sapiens, UniProt Q99607 1-663); conditions: protein: recombinant; tags: N-terminal GST; dsDNA, one strand shown
# Chain of ELF4 (Q99607 whole entry): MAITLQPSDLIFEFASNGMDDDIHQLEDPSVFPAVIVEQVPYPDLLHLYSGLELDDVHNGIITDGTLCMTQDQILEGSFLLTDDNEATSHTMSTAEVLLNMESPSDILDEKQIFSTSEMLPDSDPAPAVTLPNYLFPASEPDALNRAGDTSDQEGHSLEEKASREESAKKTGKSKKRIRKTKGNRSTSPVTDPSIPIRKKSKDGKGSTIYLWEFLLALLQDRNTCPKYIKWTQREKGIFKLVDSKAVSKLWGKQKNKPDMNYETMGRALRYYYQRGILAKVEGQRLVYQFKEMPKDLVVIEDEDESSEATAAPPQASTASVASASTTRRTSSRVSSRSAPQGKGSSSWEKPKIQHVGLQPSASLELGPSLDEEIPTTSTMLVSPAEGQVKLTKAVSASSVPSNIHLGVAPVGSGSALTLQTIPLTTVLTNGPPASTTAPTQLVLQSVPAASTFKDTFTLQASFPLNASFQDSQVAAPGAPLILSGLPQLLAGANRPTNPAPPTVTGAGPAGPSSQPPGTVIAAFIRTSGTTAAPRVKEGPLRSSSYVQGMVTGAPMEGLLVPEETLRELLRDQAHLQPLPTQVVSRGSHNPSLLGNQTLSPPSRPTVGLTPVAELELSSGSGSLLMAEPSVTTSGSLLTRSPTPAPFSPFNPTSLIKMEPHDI
# How it was run: as §1
# ELK4 = target: T9, ELK4 (Homo sapiens, UniProt P28324-2 1-405); conditions: protein: recombinant; tags: N-terminal GST; dsDNA, one strand shown
# T9 sequence: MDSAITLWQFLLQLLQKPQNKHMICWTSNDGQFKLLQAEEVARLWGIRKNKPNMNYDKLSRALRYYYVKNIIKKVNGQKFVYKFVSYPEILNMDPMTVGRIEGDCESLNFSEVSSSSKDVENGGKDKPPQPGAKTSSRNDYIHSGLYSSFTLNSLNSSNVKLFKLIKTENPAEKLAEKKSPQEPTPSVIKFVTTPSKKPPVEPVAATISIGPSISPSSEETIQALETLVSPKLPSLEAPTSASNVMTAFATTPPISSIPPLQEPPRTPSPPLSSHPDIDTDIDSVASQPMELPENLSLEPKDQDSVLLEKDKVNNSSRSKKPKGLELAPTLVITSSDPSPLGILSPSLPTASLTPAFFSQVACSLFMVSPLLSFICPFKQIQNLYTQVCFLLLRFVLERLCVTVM
# How it was run: as §1
# ETV2 = target: T10, ETV2 (Homo sapiens, UniProt O00321 1-342); conditions: protein: recombinant; tags: N-terminal GST; dsDNA, one strand shown
# T10 sequence: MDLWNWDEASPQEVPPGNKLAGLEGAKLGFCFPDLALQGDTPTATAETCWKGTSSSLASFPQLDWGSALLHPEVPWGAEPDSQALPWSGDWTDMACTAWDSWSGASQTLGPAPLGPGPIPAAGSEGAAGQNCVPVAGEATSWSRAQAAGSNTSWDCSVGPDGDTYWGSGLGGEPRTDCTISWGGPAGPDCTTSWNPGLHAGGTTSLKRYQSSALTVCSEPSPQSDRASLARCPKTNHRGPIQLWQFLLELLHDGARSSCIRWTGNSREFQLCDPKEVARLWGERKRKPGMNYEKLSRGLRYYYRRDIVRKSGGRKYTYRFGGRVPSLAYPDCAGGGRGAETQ
# How it was run: as §1
# ELF3 = target: T11, ELF3 (Homo sapiens, UniProt P78545 1-371); conditions: protein: recombinant; tags: N-terminal GST; dsDNA, one strand shown
# T11 sequence: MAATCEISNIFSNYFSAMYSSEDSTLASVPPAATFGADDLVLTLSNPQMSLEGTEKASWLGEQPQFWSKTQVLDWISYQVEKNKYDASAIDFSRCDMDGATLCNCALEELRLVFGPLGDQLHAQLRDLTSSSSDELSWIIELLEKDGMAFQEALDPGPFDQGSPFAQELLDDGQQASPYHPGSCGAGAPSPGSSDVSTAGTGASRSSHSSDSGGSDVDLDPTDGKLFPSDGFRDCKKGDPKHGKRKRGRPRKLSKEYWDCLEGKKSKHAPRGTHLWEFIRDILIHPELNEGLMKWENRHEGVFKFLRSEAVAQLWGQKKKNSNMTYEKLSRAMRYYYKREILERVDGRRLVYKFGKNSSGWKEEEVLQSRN
# How it was run: as §1
# CRX = CRX (Homo sapiens, UniProt O43186 1-299); conditions: protein: recombinant; tags: N-terminal GST; dsDNA, one strand shown
# Chain of CRX (O43186 whole entry): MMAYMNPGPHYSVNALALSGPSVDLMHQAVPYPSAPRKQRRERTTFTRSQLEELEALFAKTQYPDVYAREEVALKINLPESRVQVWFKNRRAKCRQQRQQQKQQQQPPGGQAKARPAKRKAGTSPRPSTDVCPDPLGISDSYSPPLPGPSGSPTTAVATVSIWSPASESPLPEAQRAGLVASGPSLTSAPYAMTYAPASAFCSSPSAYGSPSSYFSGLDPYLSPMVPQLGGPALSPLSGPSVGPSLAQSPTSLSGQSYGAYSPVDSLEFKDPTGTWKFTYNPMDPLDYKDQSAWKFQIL
# How it was run: as §1
# ETV1 = ETV1 (Homo sapiens, UniProt P50549 1-477); conditions: protein: recombinant; tags: N-terminal GST; dsDNA, one strand shown
# Chain of ETV1 (P50549 whole entry): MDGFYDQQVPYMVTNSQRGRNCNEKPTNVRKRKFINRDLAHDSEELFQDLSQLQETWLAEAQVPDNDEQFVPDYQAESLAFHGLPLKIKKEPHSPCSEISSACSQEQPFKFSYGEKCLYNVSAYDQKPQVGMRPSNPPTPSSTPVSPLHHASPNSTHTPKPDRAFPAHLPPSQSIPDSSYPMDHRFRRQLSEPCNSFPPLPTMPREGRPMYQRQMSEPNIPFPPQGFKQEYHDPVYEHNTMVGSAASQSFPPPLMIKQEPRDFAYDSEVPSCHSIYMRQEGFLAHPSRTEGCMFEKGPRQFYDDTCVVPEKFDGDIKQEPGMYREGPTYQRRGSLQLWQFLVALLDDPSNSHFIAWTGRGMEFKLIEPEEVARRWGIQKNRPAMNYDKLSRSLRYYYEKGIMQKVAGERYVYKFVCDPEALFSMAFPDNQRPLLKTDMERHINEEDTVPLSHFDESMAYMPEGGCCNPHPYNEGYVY
# How it was run: as §1
sequence,measurement,setting,value
CCTCTG,binding signal,FLI1,"1.57 fold enrichment (6-mer frequency, TF over GST control)"
same,binding signal,ELK1,"1.75 fold enrichment (6-mer frequency, TF over GST control)"
same,binding signal,GABPA,"1.63 fold enrichment (6-mer frequency, TF over GST control)"
same,binding signal,ERG,"1.62 fold enrichment (6-mer frequency, TF over GST control)"
same,binding signal,ELF1,"1.65 fold enrichment (6-mer frequency, TF over GST control)"
same,binding signal,EHF,"1.67 fold enrichment (6-mer frequency, TF over GST control)"
same,binding signal,SPI1,"1.63 fold enrichment (6-mer frequency, TF over GST control)"
same,binding signal,SPIB,"1.6 fold enrichment (6-mer frequency, TF over GST control)"
same,binding signal,ELK3,"1.58 fold enrichment (6-mer frequency, TF over GST control)"
same,binding signal,FEV,"1.48 fold enrichment (6-mer frequency, TF over GST control)"
same,binding signal,ETV5,"1.56 fold enrichment (6-mer frequency, TF over GST control)"
same,binding signal,HSF1,"1.39 fold enrichment (6-mer frequency, TF over GST control)"
same,binding signal,SPIC,"1.44 fold enrichment (6-mer frequency, TF over GST control)"
same,binding signal,ELF4,"1.66 fold enrichment (6-mer frequency, TF over GST control)"
same,binding signal,ELK4,"1.9 fold enrichment (6-mer frequency, TF over GST control)"
same,binding signal,ETV2,"1.5 fold enrichment (6-mer frequency, TF over GST control)"
same,binding signal,ELF3,"1.73 fold enrichment (6-mer frequency, TF over GST control)"
same,binding signal,CRX,"1.36 fold enrichment (6-mer frequency, TF over GST control)"
same,binding signal,ETV1,"1.67 fold enrichment (6-mer frequency, TF over GST control)"
